Experiment [1] is described as follows: rapamycin-like changes in RPL19A-GFP expression – cell-based, S. cerevisiae, multiplex flow cytometry, primary screen (AID 1862; in the data active = percent of DMSO control GFP below about 86%;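 also: lower values mimic rapamycin by blocking the RPL19A rise seen in DMSO cells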). As to conditions: S. cerevisiae RPL19A-GFP strain, flow cytometry fluorescence, 3 h; at 10 µM; stronger effect = lower value. (A flow cytometer gives signals particle by particle.)
A short description of experiment [2]: TOR pathway GLN3 branch reporter MEP2-GFP changes – S. cerevisiae, multiplex flow cytometry, primary screen (AID 1867;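 active = GFP response, as percent of the DMSO control, above the screen-wide mean plus 3 SD, about 139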;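 also: median GFP channel fluorescence of barcode-gated MEP2-GFP cells measured by flow cytometry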). As to conditions: S. cerevisiae MEP2-GFP strain, 3 h, at 10 µM, stronger effect = higher value, 100% means same as DMSO wells.
Experiment [3] in a line: TOR pathway RTG branch CIT2 reporter changes – S. cerevisiae, GFP fusion, multiplex flow cytometry, primary screen (AID 1870;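 active = percent response above a set limit, the screen-wide mean plus 3 SD, cut at about 130% in these data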;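 also: barcoded CIT2-GFP strain pooled with four other GFP strains with rapamycin as positive control; median GFP fluorescence per well over plate mean of DMSO wells so 100% = DMSO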). As to conditions: S. cerevisiae CIT2-GFP expression, 3 h, at 10 µM, stronger effect = higher value.
The nature of experiment [4]: TOR pathway LAP4-GFP level changes – S. cerevisiae, multiplex flow cytometry, primary screen (AID 1873;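 active = GFP signal, as percent of the solvent control, above the screen mean plus 3 SD, about 149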). As to conditions: S. cerevisiae LAP4-GFP expression, 3 h, at 10 µM, stronger effect = higher value.
Experiment [5] in a line: reduced mouse 2C T cell binding to pMHC/ICAM-1 vesicles – MLPCN validation set, flow cytometry, LFA-1/ICAM-1 modulator project, pilot screen (AID 2523;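 active = response below a set limit, under 55% cells CD8-positive and vesicle-bound, and CD8 cells' 90th-percentile brightness under 279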;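 as to vesicle binding response: mean PE anti-B7-1 fluorescence of CD8+ cells relative to row control; 100% = QL9-loaded vesicles with DMSO vehicle in the same plate row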). As to conditions: 2C mouse CD8+ T cells, at 7 µM, stronger effect = lower value; double positive events: measured here: CD8+/vesicle+ event percentage.
Experiment [6] addresses Integrin beta-1 (Homo sapiens) + Integrin alpha-4 (Homo sapiens) (UniProt P13612+P05556). In words: alpha4beta1 integrin LIBS antibody binding reduction – U937 cells, HUTS-21 mAb, flow cytometry, validation set, VLA-4 allosteric modulator project, pilot screen (AID 2674;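 active = inhibition above 50%, about 3 SD of the validation set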;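 also: antibody binding induced by the VLA-4 ligand LDV present at three times its Kd; 0% = LDV ligand with antibody and no compound and 100% = antibody without LDV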). As to conditions: HUTS-21 LIBS mAb binding, at 6.7 µM, stronger effect = higher value, binding induced by LDV ligand.

Experiment [7] in a line: calorie-restriction mimetic ROS inhibitors, yeast – validation compound set, pilot screen (AID 2706;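 active = superoxide response below 65% of plate, a cut near 3 SD across the whole screen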;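 also: yeast exposed to compound for one week at 30 degrees C before staining; 100% = mean of all compound wells on the same plate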). As to conditions: S. cerevisiae aging, superoxide DHE fluorescence; at 10 µM, stronger effect = lower value.
The target in experiment [8] is Beta-adrenergic receptor kinase 1 (Homo sapiens) (UniProt P25098). Kind of experiment: GRK2 binders displacing RNA aptamer, biochemical, validation, human GRK2, bead flow cytometry (AID 488806;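 active = aptamer binding inhibition above 30%, about 3 SD of noise from non-fluorescent compounds; inactive = inhibition at or below 30%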). As to conditions: bead-bound GRK2, FAM-aptamer displacement, at 10 µM, stronger effect = higher value.
Experiment [9] concerns the target Beta-2 adrenergic receptor (Homo sapiens) (UniProt P07550). In words: agonist-induced loss of surface beta2AR – cell-based, FAP fluorogen, flow cytometry, validation set, pilot screen (AID 504459;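 active = percent response above 42, roughly 3 SD of non-fluorescent test compounds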;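 also: agonist-driven loss of surface beta2AR via internalization measured by FAP dye flow cytometry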). As to conditions: Am2.2-beta2AR cells, at 10 µM, stronger effect = higher value.
Experiment [10] concerns the target AP-2 complex subunit beta (Homo sapiens) (UniProt P63010). Kind of experiment: beta-arrestin/AP2 interaction blockers – biochemical, validation set, GST-AP2 beads, flow cytometry, pilot screen (AID 504541;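 active = inhibition above 54%, about 3 SD of non-fluorescent compounds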;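 also: AP2 carries R879A mutation and is captured from E. coli lysate; bead-bound FITC arrestin peptide fluorescence measuring arrestin peptide binding to AP2; 0% = DMSO wells and 100% = excess unlabeled arrestin peptide control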). As to conditions: FITC arrestin peptide, at 10 µM, stronger effect = higher value, AP2 beta2 appendage fragment, R879A mutant.
Experiment [11] in a line: cytosolic pH regulators acting via V-ATPase – S. cerevisiae, pHLuorin, HTS validation (AID 504600).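 Also: plate controls were DMSO for no effect and reference compound for full effect.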 As to conditions: V-ATPase proton transport, at 10 µM, stronger effect = higher value.
Experiment [12] relates to anti-desmoglein-3 scFv antibody binding to human DSG3. Kind of experiment: blockers of pathogenic pemphigus antibody–desmoglein-3 binding – biochemical, validation compound set, bead-based, flow cytometry, pilot screen (AID 588368;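 active = binding below the plate cutoff, the plate median minus 3 SD, with a reading above zero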;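 also: signal is the median channel fluorescence of bead-bound GFP antibody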). As to conditions: Protein G beads, DSG3-Fc, scFv-GFP binding, at 10 µM, stronger effect = lower value.
Experiment [13] can be described thus: Nile Red efflux blockade in pump-expressing yeast – validation compound set, multiplex, phenotypic, pilot screen (AID 588506;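 active = efflux inhibition above 0.42, the validation set average plus 4 SD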;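 also: Nile Red retained in cells so higher fluorescence means more efflux inhibition; 0 = negative control wells and 1 = enniatin B 25 µM full block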). As to conditions: S. cerevisiae pump-expressing triplex, Nile Red efflux flow cytometry; at 10 µM; stronger effect = higher value; the pumps come from Candida albicans.
Experiment [14] has as its target ATP-binding cassette sub-family B member 6 (Homo sapiens) (UniProt Q9NP58). In words: blockers of ABCB6-driven porphyrin uptake – K562-ABCB6 cells, flow cytometry, validation set, pilot screen (AID 588550;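 active = inhibition above the screen-wide mean plus 3 SD, about 51%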;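 also: 0% = DMSO wells and 100% = benzethonium chloride 70 µM positive control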). As to conditions: K562-ABCB6 porphyrin accumulation, 1 h, at 10 µM, stronger effect = higher value.
Experiment [15] is described as follows: AML differentiation inducers, ER-HoxA9 marrow cells – cell-based, GFP/MAC1 double positive, flow cytometry, validation set, primary screen (AID 588685;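 active = differentiation response of at least 50%, scaled between solvent and reference control, from cells with both markers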;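 also: compound exposure lasts four days before antibody staining and flow analysis; 0% = DMSO wells and 100% = 5 µM fulvestrant positive control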). As to conditions: stronger effect = higher value, normalized: vehicle 0, fulvestrant 100.
The nature of experiment [16]: yeast AGP1-GFP level changes, GLN3 branch – cell-based, multiplex flow cytometry, S. cerevisiae, primary screen (AID 1887;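 active = GFP signal above the screen-wide mean plus 3 SD, that is over about 124.5% of the solvent control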;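 also: AGP1-GFP fusion strain of S. cerevisiae within a five-strain barcoded multiplex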). As to conditions: 3 h, at 10 µM, stronger effect = higher value.

Results filed as inconclusive are left out. Activity calls are given as the source filed them. Rule as the data show it, unless noted: active = response above about 15%; inactive = the rest.

Chain of Beta-2 adrenergic receptor (Homo sapiens) (P07550 whole entry, looked up): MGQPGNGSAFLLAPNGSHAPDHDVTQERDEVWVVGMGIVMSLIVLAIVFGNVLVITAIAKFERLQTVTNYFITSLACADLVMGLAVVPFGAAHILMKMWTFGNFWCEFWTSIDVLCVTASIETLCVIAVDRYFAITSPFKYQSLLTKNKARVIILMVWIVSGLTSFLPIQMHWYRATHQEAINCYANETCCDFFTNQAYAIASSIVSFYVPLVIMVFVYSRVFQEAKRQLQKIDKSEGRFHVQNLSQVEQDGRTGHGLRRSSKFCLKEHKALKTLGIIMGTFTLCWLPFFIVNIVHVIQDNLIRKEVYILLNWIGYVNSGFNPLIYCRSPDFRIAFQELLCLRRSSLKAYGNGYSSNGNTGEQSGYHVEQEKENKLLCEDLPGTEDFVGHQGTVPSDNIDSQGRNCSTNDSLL
Chain of Integrin beta-1 (Homo sapiens) + Integrin alpha-4 (Homo sapiens) (P05556 whole entry, looked up): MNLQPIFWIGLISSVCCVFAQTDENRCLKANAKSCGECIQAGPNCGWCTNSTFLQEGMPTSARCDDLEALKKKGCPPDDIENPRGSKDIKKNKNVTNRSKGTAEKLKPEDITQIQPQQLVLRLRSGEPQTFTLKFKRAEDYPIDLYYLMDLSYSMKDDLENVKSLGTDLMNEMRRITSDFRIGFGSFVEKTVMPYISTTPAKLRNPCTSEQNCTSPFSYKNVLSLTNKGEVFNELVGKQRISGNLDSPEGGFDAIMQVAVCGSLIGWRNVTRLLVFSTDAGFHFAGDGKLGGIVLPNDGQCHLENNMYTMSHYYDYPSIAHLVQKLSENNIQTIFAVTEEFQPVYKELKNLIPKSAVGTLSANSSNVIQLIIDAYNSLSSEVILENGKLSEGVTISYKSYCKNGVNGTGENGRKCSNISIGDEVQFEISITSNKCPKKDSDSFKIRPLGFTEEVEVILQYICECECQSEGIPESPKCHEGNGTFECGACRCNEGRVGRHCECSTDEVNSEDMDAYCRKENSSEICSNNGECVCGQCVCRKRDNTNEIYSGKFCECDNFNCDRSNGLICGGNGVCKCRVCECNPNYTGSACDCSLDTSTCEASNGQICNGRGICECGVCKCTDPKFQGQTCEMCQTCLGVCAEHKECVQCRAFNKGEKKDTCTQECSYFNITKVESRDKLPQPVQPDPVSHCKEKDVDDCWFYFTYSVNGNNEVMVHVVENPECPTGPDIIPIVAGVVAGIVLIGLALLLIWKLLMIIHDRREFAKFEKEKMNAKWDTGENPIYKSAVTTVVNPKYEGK
Chain of Integrin beta-1 (Homo sapiens) + Integrin alpha-4 (Homo sapiens) (P13612 whole entry, looked up): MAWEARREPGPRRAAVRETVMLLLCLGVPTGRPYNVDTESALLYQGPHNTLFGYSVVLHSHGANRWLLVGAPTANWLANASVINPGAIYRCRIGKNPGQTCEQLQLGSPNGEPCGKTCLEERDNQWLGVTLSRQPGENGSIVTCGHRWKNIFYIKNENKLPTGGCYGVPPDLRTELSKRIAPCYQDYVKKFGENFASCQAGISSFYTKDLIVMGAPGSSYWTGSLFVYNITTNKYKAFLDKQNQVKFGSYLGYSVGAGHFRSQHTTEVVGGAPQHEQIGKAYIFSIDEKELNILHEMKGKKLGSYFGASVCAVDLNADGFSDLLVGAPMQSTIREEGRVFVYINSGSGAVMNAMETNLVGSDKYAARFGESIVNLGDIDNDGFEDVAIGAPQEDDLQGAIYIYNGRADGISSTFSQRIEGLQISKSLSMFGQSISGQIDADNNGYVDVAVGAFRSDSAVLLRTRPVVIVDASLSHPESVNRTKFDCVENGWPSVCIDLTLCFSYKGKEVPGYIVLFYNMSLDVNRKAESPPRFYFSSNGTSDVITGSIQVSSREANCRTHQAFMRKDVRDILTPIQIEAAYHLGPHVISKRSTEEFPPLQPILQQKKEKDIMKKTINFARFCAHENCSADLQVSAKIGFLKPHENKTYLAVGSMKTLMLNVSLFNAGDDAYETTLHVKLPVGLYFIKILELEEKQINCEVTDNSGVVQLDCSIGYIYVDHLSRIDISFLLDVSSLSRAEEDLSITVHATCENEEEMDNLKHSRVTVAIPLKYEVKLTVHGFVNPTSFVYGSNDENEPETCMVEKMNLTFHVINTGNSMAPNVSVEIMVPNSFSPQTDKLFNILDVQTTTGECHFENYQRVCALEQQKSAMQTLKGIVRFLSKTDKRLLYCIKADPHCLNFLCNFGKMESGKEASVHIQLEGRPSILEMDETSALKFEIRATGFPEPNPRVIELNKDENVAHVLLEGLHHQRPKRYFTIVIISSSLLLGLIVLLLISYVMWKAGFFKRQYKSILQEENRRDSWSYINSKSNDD
Chain of Beta-adrenergic receptor kinase 1 (Homo sapiens) (P25098 whole entry, looked up): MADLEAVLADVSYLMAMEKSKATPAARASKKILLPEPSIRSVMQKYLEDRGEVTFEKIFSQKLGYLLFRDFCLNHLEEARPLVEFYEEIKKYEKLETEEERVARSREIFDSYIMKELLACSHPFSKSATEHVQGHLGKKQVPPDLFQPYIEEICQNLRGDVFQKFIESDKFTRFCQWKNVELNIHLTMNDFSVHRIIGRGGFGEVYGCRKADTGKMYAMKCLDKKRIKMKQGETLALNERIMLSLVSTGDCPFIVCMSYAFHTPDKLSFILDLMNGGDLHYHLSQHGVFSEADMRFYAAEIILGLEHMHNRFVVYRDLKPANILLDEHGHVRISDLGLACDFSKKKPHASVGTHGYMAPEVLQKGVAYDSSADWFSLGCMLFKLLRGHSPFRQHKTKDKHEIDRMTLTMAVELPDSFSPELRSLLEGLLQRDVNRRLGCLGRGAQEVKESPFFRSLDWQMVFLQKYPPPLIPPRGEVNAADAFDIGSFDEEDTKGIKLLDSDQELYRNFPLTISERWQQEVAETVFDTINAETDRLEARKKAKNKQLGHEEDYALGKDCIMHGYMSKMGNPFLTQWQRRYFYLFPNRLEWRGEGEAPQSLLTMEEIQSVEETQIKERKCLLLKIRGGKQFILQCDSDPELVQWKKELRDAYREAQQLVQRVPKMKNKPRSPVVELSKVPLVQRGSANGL
Chain of AP-2 complex subunit beta (Homo sapiens) (P63010 whole entry, looked up, the tested form may be a part, one chain of several): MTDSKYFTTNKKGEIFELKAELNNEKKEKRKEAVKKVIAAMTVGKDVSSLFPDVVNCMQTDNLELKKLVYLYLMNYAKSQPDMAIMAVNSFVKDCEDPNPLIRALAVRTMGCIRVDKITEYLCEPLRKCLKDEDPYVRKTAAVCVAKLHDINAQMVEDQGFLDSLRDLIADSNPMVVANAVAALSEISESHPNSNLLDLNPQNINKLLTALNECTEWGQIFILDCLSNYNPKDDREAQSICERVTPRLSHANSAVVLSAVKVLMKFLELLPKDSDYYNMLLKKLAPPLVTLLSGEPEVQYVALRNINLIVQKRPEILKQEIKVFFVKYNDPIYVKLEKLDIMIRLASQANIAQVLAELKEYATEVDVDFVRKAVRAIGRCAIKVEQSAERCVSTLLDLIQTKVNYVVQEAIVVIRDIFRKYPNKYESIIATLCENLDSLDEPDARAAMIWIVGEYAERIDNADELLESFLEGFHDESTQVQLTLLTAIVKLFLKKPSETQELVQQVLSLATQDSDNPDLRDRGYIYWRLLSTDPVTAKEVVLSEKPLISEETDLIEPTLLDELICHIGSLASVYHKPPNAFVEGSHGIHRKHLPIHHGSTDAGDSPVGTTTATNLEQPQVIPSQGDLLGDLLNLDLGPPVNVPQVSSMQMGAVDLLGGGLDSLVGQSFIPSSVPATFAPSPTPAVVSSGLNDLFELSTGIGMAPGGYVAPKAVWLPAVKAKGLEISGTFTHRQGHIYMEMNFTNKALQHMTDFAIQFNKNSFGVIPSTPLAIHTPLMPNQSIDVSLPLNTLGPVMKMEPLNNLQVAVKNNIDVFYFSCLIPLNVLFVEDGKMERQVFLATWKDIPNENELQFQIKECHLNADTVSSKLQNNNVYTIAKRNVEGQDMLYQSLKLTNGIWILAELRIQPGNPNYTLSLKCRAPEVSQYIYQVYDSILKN
Chain of ATP-binding cassette sub-family B member 6 (Homo sapiens) (Q9NP58 whole entry, looked up): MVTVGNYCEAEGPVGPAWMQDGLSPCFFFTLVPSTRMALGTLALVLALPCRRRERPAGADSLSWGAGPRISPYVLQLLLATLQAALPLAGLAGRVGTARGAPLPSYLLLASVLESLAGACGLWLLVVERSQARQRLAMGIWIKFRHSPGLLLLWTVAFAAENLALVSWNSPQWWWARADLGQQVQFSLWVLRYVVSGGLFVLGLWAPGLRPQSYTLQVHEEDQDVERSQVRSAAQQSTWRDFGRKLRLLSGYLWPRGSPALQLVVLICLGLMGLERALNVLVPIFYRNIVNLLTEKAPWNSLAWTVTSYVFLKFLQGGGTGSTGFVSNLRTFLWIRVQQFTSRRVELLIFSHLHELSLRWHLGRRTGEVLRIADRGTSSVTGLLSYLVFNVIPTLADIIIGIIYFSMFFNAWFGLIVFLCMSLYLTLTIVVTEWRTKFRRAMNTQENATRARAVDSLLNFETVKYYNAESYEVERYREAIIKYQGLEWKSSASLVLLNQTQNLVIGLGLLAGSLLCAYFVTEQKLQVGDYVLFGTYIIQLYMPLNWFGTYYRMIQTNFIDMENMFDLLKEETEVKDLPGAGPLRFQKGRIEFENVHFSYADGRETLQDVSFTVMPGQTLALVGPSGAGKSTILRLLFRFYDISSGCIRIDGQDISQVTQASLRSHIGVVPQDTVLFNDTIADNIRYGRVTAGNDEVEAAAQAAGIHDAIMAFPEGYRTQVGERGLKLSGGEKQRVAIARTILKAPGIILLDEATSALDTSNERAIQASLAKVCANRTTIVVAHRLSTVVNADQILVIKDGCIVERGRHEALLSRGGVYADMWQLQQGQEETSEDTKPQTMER

In the case of `Cc1ccc(S(=O)(=O)Nc2ccc(S(=O)(=O)Nc3cc(C)nc(C)n3)cc2)cc1`, the percent of DMSO control GFP in [1] was 91.1% (inactive). The figures for the GFP response vs DMSO in experiment [2] and in experiment [4] were 120% (inactive) and 78.1% (inactive), respectively. Also, in [3], the percent response of DMSO control is 108% (inactive). This molecule yielded a double positive events in [5] of 76%. The vesicle binding response in experiment [5] was 256% (inactive). Also, the inhibition (commonly the relative decrease from the control value, in per cent) is 23.9% (inactive) in [6], -0.21% (inactive) in [10] and 6% (inactive) in experiment [14]. Moreover, the superoxide response (% of plate) in [7] was 89.7% (inactive). Besides, the aptamer binding inhibition in experiment [8] was 0% (inactive). The response in experiment [9] is 1.77% (inactive); in experiment [11], 15% (inactive). Further, the binding (% of control) in experiment [12] is 101% (inactive). In [13], the efflux inhibition (fraction of control) is -0.35 (inactive). Besides, the differentiation response in experiment [15] was 26.2% (inactive).
With `CCOC(=O)[C@H](CCc1ccccc1)N[C@@H](C)C(=O)N1CCC[C@H]1C(=O)O`, the percent of DMSO control GFP in experiment [1] is 102% (inactive). The GFP response vs DMSO in [2] is 98.3% (inactive); in experiment [4], 98.6% (inactive). Besides, the percent response of DMSO control in experiment [3] was 93.1% (inactive). Further, the GFP response, % of DMSO in experiment [16] was 96.4% (inactive). Moreover, the double positive events in experiment [5] was 64.3%. The vesicle binding response in experiment [5] is 171% (inactive). For the same molecule, the inhibition in experiment [6] was -5.64% (inactive); in experiment [10], 61% (active); in [14], 3% (inactive). In [8], the aptamer binding inhibition was 13% (inactive). Also, the response in [9] is -2.62% (inactive); in experiment [11], -5.12% (inactive). For the same molecule, in experiment [12], the binding (% of control) is 95.3% (inactive). Besides, the efflux inhibition (fraction of control) in experiment [13] is 0.46 (active). Also, in [15], the differentiation response was 25.7% (inactive).
Consider `OC[C@H]1O[C@@H](n2cnc3c(Nc4ccccc4)ncnc32)[C@H](O)[C@@H]1O`, for which the percent of DMSO control GFP in [1] was 92.4% (inactive). The GFP response vs DMSO in experiment [2] is 118% (inactive); in experiment [4], 73.2% (inactive). Besides, the percent response of DMSO control in [3] is 112% (inactive). This molecule also yielded a double positive events in experiment [5] of 62.8%. The vesicle binding response in experiment [5] is 139% (inactive). Besides, the inhibition in [6] was -9.06% (inactive); in experiment [10] it was -2.59% (inactive); in experiment [14], 10% (inactive). Also, the superoxide response (% of plate) in experiment [7] is 110% (inactive). Besides, the aptamer binding inhibition in [8] is 1% (inactive). Further, the response is -8.38% (inactive) in [9] and -0.49% (inactive) in experiment [11]. The binding (% of control) in experiment [12] is 103% (inactive). Besides, the efflux inhibition (fraction of control) in [13] was 0.3 (inactive). Further, the differentiation response in experiment [15] is 2.46% (inactive).
As for `CN(C)CCCN1c2ccccc2CCc2ccc(Cl)cc21`, in experiment [1], the percent of DMSO control GFP was 100% (inactive). Also, the GFP response vs DMSO in experiment [2] was 99.7% (inactive); in [4], 98% (inactive). For the same molecule, the percent response of DMSO control in experiment [3] was 101% (inactive). The GFP response, % of DMSO in experiment [16] is 97.1% (inactive). In [5], the double positive events is 65%. Besides, the values for the inhibition in [6], in experiment [10] and in experiment [14] were 12.3% (inactive), -2% (inactive) and 18% (inactive), respectively. Besides, the superoxide response (% of plate) in [7] is 97.5% (inactive). Also, the aptamer binding inhibition in experiment [8] was -3% (inactive). Also, the response in experiment [9] is 38.7% (inactive); in experiment [11] it was -7.85% (inactive). Also, the binding (% of control) in [12] is 112% (inactive). Moreover, the efflux inhibition (fraction of control) in [13] is 0.51 (active). Also, the differentiation response in [15] was -10.4% (inactive).
For `COc1ccc(Cc2nc(-c3ccc(Br)cc3)no2)cc1`, in experiment [1], the percent of DMSO control GFP is 100% (inactive). Moreover, the GFP response vs DMSO was 103% (inactive) in experiment [2] and 95.3% (inactive) in experiment [4]. Further, the percent response of DMSO control in experiment [3] is 101% (inactive). In [16], the GFP response, % of DMSO was 102% (inactive). Also, the double positive events in [5] turned out to be 40%. The results for the inhibition in experiment [6], in [10] and in experiment [14] were -12.9% (inactive), 58.9% (active) and -4% (inactive), respectively. The superoxide response (% of plate) in experiment [7] was 117% (inactive). In addition, the aptamer binding inhibition in [8] is -1% (inactive). The figures for the response in experiment [9] and in [11] were -5.31% (inactive) and -2.85% (inactive), respectively. Also, in experiment [12], the binding (% of control) is 99.3% (inactive). Moreover, the efflux inhibition (fraction of control) in [13] is 0.14 (inactive). Also, the differentiation response in experiment [15] is 48.1% (inactive).

The record behind these values is PubChem BioAssay.
